# According to PubChem BioAssay (Tox21):
# A number with no mark means an inactive call. Inconclusive results are not listed. A call without a number means that no potency is given here. Activity calls are given as the source filed them. Calls follow the shape of the full dose curve.
# Assays:
# [1] = target: Acetylcholinesterase (Homo sapiens) (UniProt P22303); assay: Acetylcholinesterase (AChE) small molecule antagonists: colormetric cell-based qHTS assay (AID 1347395); also: nearly all actives have a fitted effect of over 30% in size
# In short: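 In this cell-based qHTS, attached SH-SY5Y cells were treated with test chemicals for 30 min, after which acetylthiocholine hydrolysis was followed by DTNB colour development over 90 min at 37 C.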
# [2] = target: Acetylcholinesterase (Homo sapiens) (UniProt P22303); assay: Acetylcholinesterase (AChE) small molecule antagonists: enzyme-based qHTS assay (AID 1347397); conditions: Potency: AChE enzyme activity inhibition; outcome: AChE enzyme activity inhibition; also: nearly all actives have a fitted effect of over 55% in size
# In short: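 Colorimetric DTNB read-out of thiocholine released from acetylthiocholine by recombinant human AChE (50 mU/mL as dispensed). Compounds were preincubated 30 min at RT before substrate/DTNB addition, with a 10 min RT reaction.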
# [3] = target: Acetylcholinesterase (Homo sapiens) (UniProt P22303); assay: Acetylcholinesterase (AChE) small molecule antagonists: fluorescence cell-based qHTS assay (AID 1347398); conditions: Potency: AChE activity; outcome: AChE activity; also: nearly all actives have a fitted effect of over 50% in size; also: potency is read from the fitted curve at half-maximal effect
# In short: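 SH-SY5Y, 2,000 cells/well, attached overnight; cmpd 30 min 37 C; acetylthiocholine/Thiolite Green cocktail 40 min RT; fluorescence Ex/Em 490/520 nm.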
# [4] = target: Acetylcholinesterase (Homo sapiens) (UniProt P22303); assay: Acetylcholinesterase (AChE) small molecule antagonists: enzyme-based qHTS assay with human liver microsomes (AID 1347399); conditions: Potency: qHTS inhibition; outcome: qHTS inhibition; also: nearly all actives have a fitted effect of over 60% in size
# In short: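 Recombinant human AChE (50 mU/mL in the enzyme mix) and human liver microsomes (0.25 mg/mL final) were preincubated with compound and NADPH (0.25 mg/mL final) for 30 min at 37 C. Acetylthiocholine/DTNB was then added; thiocholine was read colorimetrically after 10 min at room temperature.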
# Sequence of Acetylcholinesterase (Homo sapiens) (P22303 whole entry, looked up): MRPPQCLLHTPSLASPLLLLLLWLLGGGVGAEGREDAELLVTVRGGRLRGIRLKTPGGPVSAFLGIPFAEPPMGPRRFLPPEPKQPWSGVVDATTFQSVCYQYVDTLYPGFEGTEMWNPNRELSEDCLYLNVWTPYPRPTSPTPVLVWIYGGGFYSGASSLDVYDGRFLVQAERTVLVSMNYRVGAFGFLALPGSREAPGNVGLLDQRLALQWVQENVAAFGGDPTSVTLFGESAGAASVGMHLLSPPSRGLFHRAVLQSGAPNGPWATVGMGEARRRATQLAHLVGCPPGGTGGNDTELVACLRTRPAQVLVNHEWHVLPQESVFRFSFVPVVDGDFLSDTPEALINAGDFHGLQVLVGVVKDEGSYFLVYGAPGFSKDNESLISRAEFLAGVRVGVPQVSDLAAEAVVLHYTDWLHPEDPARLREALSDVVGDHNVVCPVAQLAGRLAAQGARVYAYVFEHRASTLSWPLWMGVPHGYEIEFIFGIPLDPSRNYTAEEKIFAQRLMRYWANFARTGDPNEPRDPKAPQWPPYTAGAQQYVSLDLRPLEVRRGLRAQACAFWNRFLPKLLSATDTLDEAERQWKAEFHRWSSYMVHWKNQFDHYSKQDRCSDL
SMILES,Potency [1],Potency [2],Potency [3],Potency [4],"activity, negative = inhibition [1]","activity change, negative = inhibition [2]","activity change, negative = inhibition [4]"
CC(C)(c1ccccc1)c1ccccc1,inactive,inactive,inactive,inactive,–,–,–
CN1Cc2cc(C(=O)N3CCC(C4CCNCC4)CC3)ccc2NC(CC(=O)O)C1=O (stereo not given),inactive,inactive,inactive,inactive,–,–,–
CNC(=O)c1c(I)c(NC(=O)CCCCC(=O)Nc2c(I)c(C(=O)O)c(I)c(C(=O)NC)c2I)c(I)c(C(=O)O)c1I,inactive,inactive,inactive,inactive,–,–,–
Cc1cc(C)n(CO)n1,inactive,inactive,inactive,inactive,–,–,–
CC1=C(/C=C/C(C)=C/C=C/C(C)=C/CO)C(C)(C)CCC1,inactive,inactive,inactive,inactive,–,–,–
C[C@@H](O)C(=O)O,inactive,inactive,inactive,inactive,–,–,–
O=C(O)CCCCCCCCCCCC(=O)O,inactive,inactive,inactive,inactive,–,–,–
N[C@H](Cc1c[nH]c2ccccc12)C(=O)O,inactive,inactive,inactive,inactive,–,–,–
[O-][n+]1ccccc1SSc1cccc[n+]1[O-],–,–,12 µM (active),–,-9.35% [at 23.6 µM],-9.5% [at 23.6 µM],-15.2% [at 23.6 µM]
C[C@@H](CN1CC(=O)NC(=O)C1)N1CC(=O)NC(=O)C1,inactive,inactive,inactive,inactive,–,–,–
O=C(O)c1cc2ccccc2cc1O,inactive,inactive,inactive,inactive,–,–,–
CCCC(O)C(O)CO (stereo not given),inactive,inactive,inactive,inactive,–,–,–
CC(C=O)Cc1ccc(C(C)(C)C)cc1 (stereo not given),inactive,inactive,inactive,inactive,–,–,–
N[C@H]1C(O)O[C@H](CO)[C@H](O)[C@@H]1O (stereo not given in full),inactive,inactive,inactive,inactive,–,–,–
O=C1CCCCCN1SSN1CCCCCC1=O,inactive,inactive,inactive,inactive,–,–,–
CCN1CCC[C@H]1CNC(=O)c1c(O)c(Cl)cc(Cl)c1OC,inactive,inactive,inactive,inactive,–,–,–
CCOC(=O)n1ccn(C)c1=S,inactive,inactive,inactive,inactive,–,–,–
CCN(CC#N)c1cccc(C)c1,inactive,inactive,inactive,inactive,–,–,–
O=C(O)c1ccc(OCCN2CCCCC2)cc1,inactive,inactive,inactive,inactive,–,–,–
NC(=O)CC[C@@H]1NC(=O)[C@H](Cc2ccccc2)NC(=O)[C@H](Cc2ccc(O)cc2)NC(=O)CCSSC[C@@H](C(=O)N2CCC[C@H]2C(=O)N[C@@H](CCCN=C(N)N)C(=O)NCC(N)=O)NC(=O)[C@H](CC(N)=O)NC1=O,inactive,inactive,inactive,inactive,–,–,–
O=C(CO)[C@@H](O)[C@H](O)[C@H](O)CO,inactive,inactive,inactive,inactive,–,–,–
Cc1nc(C2CCCCC2)c(-c2ccc(S(N)(=O)=O)c(F)c2)o1,inactive,inactive,inactive,inactive,–,–,–
OC[C@@H](O)[C@@H](O)[C@H](O)[C@@H](O)CO,inactive,inactive,inactive,inactive,–,–,–
O=C(O)C(=O)Nc1cccc(-c2nn[nH]n2)c1,inactive,inactive,inactive,inactive,–,–,–
NC(N)=NS(=O)(=O)c1ccc(N)cc1,inactive,inactive,inactive,inactive,–,–,–
CO[Si](C)(C)OC,inactive,inactive,inactive,inactive,–,–,–
C[C@]12CC[C@H]3[C@@H](CCC4=CC(=O)CC[C@@]43C)[C@@H]1CC[C@@H]2C(=O)CO,inactive,inactive,inactive,inactive,–,–,–
Cc1ccccc1C=O,inactive,inactive,inactive,inactive,–,–,–
COc1cc(C(=O)N2CCOCC2)cc(OC)c1OC,inactive,inactive,inactive,inactive,–,–,–
CCN(Cc1c(F)cccc1Cl)c1c([N+](=O)[O-])cc(C(F)(F)F)cc1[N+](=O)[O-],inactive,inactive,inactive,inactive,–,–,–
